# Screening results from PubChem BioAssay.
# An excerpt weighted towards active compounds, which were near 21% of everything screened.
# Shiga inhibitor: A qHTS for Small Molecule Inhibitors of Shiga Toxin; Vero cells, Shiga toxin protein synthesis inhibition reporter; inhibition, % at 38.7 µM; actives 9.2% (n = 290,000); in the data active = inhibition mostly above about 28%, no sharp cut-off; inactive = mostly below about 43%; also: 0% is about no effect
# CHX counter: Cycloheximide Counterscreen for Small Molecule Inhibitors of Shiga Toxin; max response, %; AID 2314, 2010; cell reporter, cycloheximide protein synthesis inhibition counterscreen; actives 12% (n = 300,000); in the data active = max response mostly above about 13%, no sharp cut-off; inactive = mostly below about 14%; also: read at 38.3 µM for the half of the compounds with a filed dose; 0% is about no effect
# HCV inhibitor: qHTS Assay for Inhibitors of Hepatitis C Virus (HCV); Huh7.5.1 HCVcc-Cre infection, luciferase reporter, 44 h; Potency, µM (titrated, usually from 41.8 µM), without a hit: top-dose activity change, negative = inhibition, actives largely listed as inhibitors; actives 3.4% (n = 340,000); AID 651820, 2012; also: potency is read from the fitted curve at half-maximal effect; % is scaled to controls: 0 for no effect and ±100 for the full control effect
#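 HCVcc-Cre virus at an moi near 0.5 was added right after compound to cells cultured 4 h from seeding (1,000 cells/well). Luciferase activity was determined 44 h later, 15 min after substrate addition at RT.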
# Pf growth 48h: Primary qHTS for delayed death inhibitors of the malarial parasite plastid, 48 hour incubation; P. falciparum luciferase growth in erythrocytes, 48 h; Potency, µM (highest dose often 28.7 µM), inactives show at the top dose activity change, negative = inhibition, actives largely listed as inhibitors; actives 5.9% (n = 310,000); also: potency is read from the fitted curve at half-maximal effect; % is scaled to controls: 0 for no effect and ±100 for the full control effect
#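 Erythrocytes infected with P. falciparum carrying an integrated firefly luciferase reporter (2% hematocrit, 0.1% parasitemia final) were exposed to compounds in RPMI 1640 with 0.5% Albumax at 37 C, 5% CO2. Growth inhibition was scored as reduced luminescence.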
# Pf growth 96h: Primary qHTS for delayed death inhibitors of the malarial parasite plastid, 96 hour incubation; P. falciparum luciferase reporter growth, 96 h; Potency, µM (titrated, usually from 28.7 µM), for the others: at the highest dose activity change, negative = inhibition, usual class: inhibitors; actives 6.9% (n = 320,000); also: potency is read from the fitted curve at half-maximal effect; % is scaled to controls: 0 for no effect and ±100 for the full control effect
#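 Cell-based qHTS: luciferase-tagged P. falciparum in erythrocytes (2% hematocrit, 0.05% parasitemia final) incubated with compounds for 96 hours, 37 C, 5% CO2; luciferase detection reagent then added and luminescence measured.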
# AMA1-RON2 inh: qHTS for Inhibitors of AMA1-RON; Towards Development of Antimalarial Drug Lead: Primary Screen. Plasmodium falciparum AMA1 (3D7) - RON2 peptide interaction. AlphaScreen AMA1-biotinylated RON2 peptide binding. Potency, µM (doses to about 58.2 µM), without a hit: at the top dose activity change, negative = inhibition, usual class: inhibitors. actives 0.2% (n = 360,000). AID 720542, 2013;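 also: potency is read from the fitted curve at half-maximal effect; 0% = vehicle wells and -100% = peptide control; nearly all actives have a fitted effect of over 45% in size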
#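 AMA1 (3D7) with his tag at 25 nM final met compounds first, then biotinylated RON2 peptide at 25 nM; detection used donor plus acceptor beads, 10 µg/mL apiece, read by AlphaScreen after 30 min at room temperature.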
# Active calls of the source: *; ? = inconclusive; · = no result shown; [ ] = dose if it differs, or a comment. Unless noted, calls follow the shape of the dose curve; as a rule, active = well fitted curve in the direction sought with a large enough effect; inconclusive = small, poorly fitted or top-dose-only effect, or another doubt; inactive = no such curve, though single readings can be large; an effect the other way counts as inactive or inconclusive.
SMILES,Shiga inhibitor,CHX counter,HCV inhibitor,Pf growth 48h,Pf growth 96h,AMA1-RON2 inh
Cc1ccc(NC(=S)NNC(=O)c2c(Cl)c(C)nn2C)cc1,-8,-4,1%,19%,?,76%
CCOC(=O)CC(=O)CSc1ncnc2c1cnn2-c1ccccc1,81*,58*,19%,4%,4%,-2%
COC(=O)[C@H](CC(C)C)NCc1cccc(CN[C@@H](CC(C)C)C(=O)OC)c1,-3,1,-16%,?,?,14%
CC1Cc2ccccc2N1C(=O)COC(=O)c1c2c(nc3ccccc13)CCCCC2 (stereo not drawn),-6,14*,?,?,13µM*,-25%
C#CCNC(=O)C1=C[C@@H](C2CCCCC2)C[C@@H](OCCCCO)O1,26,15*,-4%,?,?,22%
O=C(CSCc1ccco1)c1cccs1,82*,39*,9%,·,154%,-6%
CC1(C)CN=C(N(C(=O)Nc2ccccc2)c2ccccc2F)S1,62*,17*,-8%,-29%,-11%,1%
Cc1ccc(C2CC(c3cccs3)=NN2S(=O)(=O)c2ccc(C)cc2)cc1 (stereo not drawn),7,12,?,?,2.9µM*,-9%
CN(C)CCN(C(=O)c1ccc(C(=O)c2ccccc2)cc1)c1nc2cc3c(cc2s1)OCO3,21,10*,·,13%,12%,-25%
CCCC(=O)Nc1ccc2oc(-c3ccc(OC)c(Br)c3)nc2c1,65,22*,?,?,?,6%
CCOc1ccccc1CN1CCN(Cc2csc(C(C)=O)c2)CC1CCO (stereo not drawn),2,-3,-1%,4%,11%,9%
C=CCNC(=O)c1scc2c1CCCC2,52,16*,?,2%,-6%,4%
Cc1cccc(NC(=O)CNC(=O)c2cccs2)n1,·,·,38%,39%,31%,0%
CC(C)Cn1c(N)c(C(=O)COC(=O)c2nccnc2N)c(=O)n(C)c1=O,·,·,-16%,?,-22%,14%
O=C(NN=Cc1ccc(Cl)cc1Cl)C1CC1,·,·,0%,·,·,14%
Cc1ccccc1N(CC(=O)N/N=C/c1ccc(N(C)C)cc1)C(=O)c1ccccc1,31,34*,?,7%,·,-3%
Cc1ccc(C2=NCCn3c2c2ccc(C(F)(F)F)cc2[n+]3[O-])cc1,·,·,?,10µM*,?,-4%
COCCNC(=O)c1c[nH]c2ccc(S(=O)(=O)N(C)c3ccc(C)c(C)c3)cc2c1=O,43,22*,-12%,·,?,3%
CCN1C(=O)[C@H]2[C@@H](c3ccc(-c4ccc(C(C)=O)cc4)cc3)N3CCCC[C@@]3(C(=O)OC)[C@H]2C1=O,·,·,9%,?,12µM*,1%
O=C(CN1CCOCCOCCOCC1)Nc1ccccc1,4,-2,-6%,·,-4%,0%
CCN1/C(=C2\C(=O)N(C)C(=S)N2C)C=Cc2ccccc21,11,-4,-6%,?,38%,?
CCCC(=O)Nc1ccc2c(c1)C(=O)N(C)C[C@@H](OC)[C@H](C)CN(Cc1ccc(-c3ccccn3)cc1)[C@@H](C)CO2,·,·,·,·,·,-11%
COc1ccc(C(=O)[C@H]2[C@H]3C(=O)N(c4ccccc4)C(=O)[C@H]3C3C=CC=NN32)cc1 (stereo partly drawn),14,10,2%,17µM*,50%,-10%
C#CCOCCOCCOCCNc1nc(N2CCN(C(=O)Cn3cc(CCCN=C(N)N)nn3)CC2)nc(N2CCN(C(=O)[C@H]([C@@H](C)CC)n3cc(CCCN=C(N)N)nn3)CC2)n1,-14,-5,-6%[8.37 µM],1.2µM*,0.037µM*,·
CCCC(=O)Nc1ccccc1NC(=O)c1ccc2c(c1)OCO2,-7,-2,-29%,-19%,2%,-1%
SMILES,Shiga inhibitor,CHX counter,HCV inhibitor,Pf growth 48h,Pf growth 96h,AMA1-RON2 inh
Cn1c(NN)nc2c1c(=O)n(Cc1ccccc1)c(=O)n2C,-9,-2,3%,12µM*,1%,80%
CN(C)c1ccc(/C=C(\C#N)c2ccccc2)cc1,63*,57*,?,350%,138%,-30%
COc1cc(NC(=O)Nc2ccccc2OC)c(OC)cc1NC(=O)CN1CCCCC1,-9,-5,2.2µM*,6.6µM*,-23%,-18%
O=C1CSC(c2cccc([N+](=O)[O-])c2)N1c1ccccc1F (stereo not drawn),-11,7,2%,?,7%,0%
O=S(O)CO,-6,-5,·,·,·,·
Cc1ccc(S(=O)(=O)Nc2cccc3cccnc23)c([N+](=O)[O-])c1,-5,-2,?,2.6µM*,1%,-8%
COc1cccc(CSc2nc3ccncc3[nH]2)c1,50*,41*,-12%,58%,-6%,4%
CC(=O)c1cccc(OC(=O)c2cc(S(=O)(=O)N3CCOCC3)ccc2N2CCCC2)c1,·,·,-22%,?,?,-7%
O=C(Nc1ccc([N+](=O)[O-])cn1)C1CC2CCC1C2 (stereo not drawn),17*,13,-6%,54%,59%,0%
CN(CC(=O)Nc1ccncc1)S(=O)(=O)c1ccc(Br)cc1,-11,-3,-2%,·,?,1%
CCN1CCN(CCNC(=O)CCc2c(C)c3c(C)nn(-c4ccccc4)c3n(C)c2=O)CC1,-5,-1,16µM*,?,11%,10%
Cc1[nH]c2ccccc2c1C(=O)CSC(=S)N1CCCCC1,85*,95*,?,45%,65%,-11%
Cc1ccc(NC(=O)c2ccc(OC(=O)CCN3C(=O)c4ccccc4C3=O)cc2)cc1,72*,37*,-4%,198%,·,-29%
O=C(Nc1cccc(S(=O)(=O)NC2=NCCC2)c1)c1cn(-c2ccccc2)nc1-c1ccc(F)cc1,·,·,11µM*,·,·,12%
O=C(Nc1nnc([C@@H]2C[C@H](O)[C@@H](CO)O2)s1)Nc1ccccc1C(F)(F)F,·,·,·,·,·,-5%
Cn1c(SCC(=O)N(C2CCCCC2)C2CCCCC2)nnc1-c1cccs1,-4,-2,11%,12µM*,·,0%
CC1(c2nnnn2Cc2ccccc2)CCC(=O)N1c1ccc(N2CCOCC2)cc1 (stereo not drawn),·,·,·,·,·,16%
Cc1ccc(C)c(N2C(=O)CC(Cc3ccc(Cl)cc3)C2=O)c1 (stereo not drawn),-5,0,-24%,19%,?,-5%
O=C1C=C(C#Cc2ccccc2)C[C@@H](c2ccc(F)cc2)C1,·,·,·,·,·,6%
O=C(Nc1ccc2c(c1)OCO2)c1ccc(Cl)cc1Cl,-12,-2,-22%,?,?,2%
